Data on 22 compounds can be found in PubChem BioAssay (Tox21).

Where “and” joins values, the source holds several entries; their conditions need not be identical. Equal entries are not always repeated. Results filed as inconclusive are left out. More than one record can exist for a structure, and the calls need not agree. Calls of active or inactive are those of the source. Calls follow the shape of the dose curve; as a rule, active = well fitted curve in the direction sought with a large enough effect in the repeat runs; inconclusive = weak or mixed curves; inactive = no such curve, though single readings can be large; an effect the other way counts as inactive or inconclusive.

Experiment [1] can be described thus: Caspase-3/7 induction in CHO-K1 cells by small molecules, qHTS cell viability counter screen (AID 1346979). Also: nearly all actives have a fitted effect of over 35% in size. Also: potency is read from the fitted curve at half-maximal effect. An outline of the steps:
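Following a 5hr settling period, CHO-K1 cells at 1,500 per well received DMSO-dissolved compounds. Cell viability was quantified 16hr later by CellTiter-Fluor fluorescence, measured after 1hr with reagent at 37C.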

Experiment [2] can be described thus: Caspase-3/7 induction in CHO-K1 cells by small molecules, qHTS assay (AID 1346980). Also: nearly all actives have a fitted effect of over 15% in size. Also: potency is read from the fitted curve at half-maximal effect. An outline of the steps: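 Wild-type cells were seeded at 1,500 per well and settled 5 hr at 37 C, 5% CO2, then exposed to DMSO-dissolved compounds for 17 hr. Caspase-Glo 3/7 reagent was added, and luminescence was read after 30min at room temperature.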
Experiment [3] deals with Nuclear receptor subfamily 1 group I member 2 (Homo sapiens) (UniProt O75469). The experiment in a line: Human pregnane X receptor (PXR) small molecule agonists, qHTS assay (AID 1346982). Also: nearly all actives have a fitted effect of over 35% in size. Also: potency is read from the fitted curve at half-maximal effect. An outline of the steps: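 PXR-Luc HepG2 reporter cells (CYP3A4-driven luciferase) in 5% charcoal-stripped FBS medium, plated 5 h before compound addition, then treated 24 h at 37C. Luciferase read by ONE-Glo luminescence after 30 min at room temperature.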
Nuclear receptor subfamily 1 group I member 2 (Homo sapiens), sequence (O75469 whole entry, looked up): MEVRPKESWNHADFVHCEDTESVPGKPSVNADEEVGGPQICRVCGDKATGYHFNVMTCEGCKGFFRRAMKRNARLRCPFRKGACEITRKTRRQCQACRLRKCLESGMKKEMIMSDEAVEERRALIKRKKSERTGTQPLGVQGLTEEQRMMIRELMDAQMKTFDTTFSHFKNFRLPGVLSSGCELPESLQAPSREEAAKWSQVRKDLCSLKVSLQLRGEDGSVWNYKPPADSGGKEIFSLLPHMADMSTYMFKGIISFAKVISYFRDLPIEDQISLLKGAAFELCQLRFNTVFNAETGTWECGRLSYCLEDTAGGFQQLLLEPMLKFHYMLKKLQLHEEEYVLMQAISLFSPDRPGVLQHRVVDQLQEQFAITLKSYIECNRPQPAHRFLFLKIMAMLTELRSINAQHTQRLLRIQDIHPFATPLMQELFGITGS

The target of experiment [4] is Cytochrome P450 2D6 (Homo sapiens) (UniProt P10635). Briefly: Cytochrome P450 Family 2 Subfamily D Member 6 (CYP2D6) small molecule antagonists: luciferase reporter qHTS assay (AID 1671196). Also: nearly all actives have a fitted effect of over 50% in size. Also: potency is read from the fitted curve at half-maximal effect. As to activity change, negative = inhibition: series mostly up to about 120 µM. In outline:
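Cell-free P450-Glo system: CYP2D6 with proluciferin substrate was pre-incubated with compound for 10 min, then reacted with NADPH regeneration for 1 h at room temperature. Luciferin product was detected after 20 min, and data were reported as relative luminescence units.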

The target in experiment [5] is Cytochrome P450 2C19 (Homo sapiens) (UniProt P33261). The experiment in a line: Cytochrome P450 Family 2 Subfamily C Member 19 (CYP2C19) small molecule antagonists: luciferase reporter qHTS assay (AID 1671197). Also: nearly all actives have a fitted effect of over 65% in size. Also: potency is read from the fitted curve at half-maximal effect. As to activity change, negative = inhibition: series mostly up to about 120 µM. An outline of the steps:
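Relative luminescence units recorded 20 min after the detection reagent stopped a 1 h, 37C CYP2C19 reaction on proluciferin substrate, which was started by NADPH regeneration following 10 min room-temperature compound preincubation; ketoconazole positive control.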

The target in experiment [6] is Cytochrome P450 2C9 (Homo sapiens) (UniProt P11712). Briefly: Cytochrome P450 Family 2 Subfamily C Member 9 (CYP2C9) small molecule antagonists: luciferase reporter qHTS assay (AID 1671198). Also: nearly all actives have a fitted effect of over 50% in size. Also: potency is read from the fitted curve at half-maximal effect. As to activity change, negative = inhibition: series mostly up to about 120 µM. An outline of the steps: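 CYP2C9 activity was measured with a P450-Glo proluciferin substrate. Enzyme–substrate mix was held with compound for 10 min at room temperature, then NADPH regeneration solution was added for 1 h at 37C. Luciferin product was read as luminescence.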
Cytochrome P450 2C9 (Homo sapiens), sequence (P11712 whole entry, looked up): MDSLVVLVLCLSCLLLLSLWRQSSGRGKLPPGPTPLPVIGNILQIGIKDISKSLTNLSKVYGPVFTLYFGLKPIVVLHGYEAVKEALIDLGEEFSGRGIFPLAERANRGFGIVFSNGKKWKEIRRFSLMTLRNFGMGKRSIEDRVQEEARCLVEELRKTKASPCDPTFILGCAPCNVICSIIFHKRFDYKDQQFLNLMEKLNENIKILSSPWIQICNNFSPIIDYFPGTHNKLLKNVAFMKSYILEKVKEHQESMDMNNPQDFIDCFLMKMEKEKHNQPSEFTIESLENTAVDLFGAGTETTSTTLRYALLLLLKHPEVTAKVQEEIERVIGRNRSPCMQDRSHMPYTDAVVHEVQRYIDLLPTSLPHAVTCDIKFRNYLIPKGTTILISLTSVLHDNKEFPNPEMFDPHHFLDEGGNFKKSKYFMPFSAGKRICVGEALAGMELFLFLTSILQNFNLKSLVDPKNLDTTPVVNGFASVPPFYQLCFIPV

The nature of experiment [7]: Caspase-3/7 induction in HepG2 cells by small molecules, qHTS cell viability counter screen (AID 1346981). Also: nearly all actives have a fitted effect of over 30% in size. Also: potency is read from the fitted curve at half-maximal effect. As to activity change, negative = cytotoxicity: series mostly up to about 92 µM. In outline: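 Wild-type HepG2 cells, 2,000/well, settled 5 hr at 37 C, 5% CO2 before compound addition. Viability read by CellTiter-Fluor fluorescence, reagent added after 16 hr compound exposure, then 1 hr at 37C, in the same wells as the caspase read.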
The target of experiment [8] is Nuclear receptor subfamily 1 group I member 2 (Rattus norvegicus) (UniProt Q9R1A7). Briefly: Rat pregnane X receptor (rPXR) activation by small molecules, qHTS assay (AID 1346983). Also: nearly all actives have a fitted effect of over 20% in size. As to conditions: rPXR luciferase reporter cells, One-Glo luminescence, 24 h; stronger effect = higher value. An outline of the steps:
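Cell-based rPXR luciferase reporter assay, 2,000 cells per well, rested 5hr at 37 C before compound addition in DMSO, then 24 hr at 37 C. One-Glo reagent was added and luminescence read after 30 min at room temperature.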

Experiment [9] has as its target Nuclear receptor subfamily 1 group I member 2 (Homo sapiens) (UniProt O75469). The experiment in a line: CYP3A4 induction through human pregnane X receptor (PXR) by small molecules, qHTS assay (AID 1346984). Also: nearly all actives have a fitted effect of over 40% in size. In outline: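 DPX-2 HepG2 cells carrying a PXR response element and CYP3A4-promoter luciferase construct, treated with compounds 24 hr at 37C. Then P450-Glo CYP3A4 Luciferin-IPA substrate (3uM final) for 3 hr at 37C, One-Glo added, luminescence read.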

Experiment [10] shares this target. The experiment in a line: Human pregnane X receptor (PXR) activation by small molecules, qHTS assay (AID 1346985). Also: nearly all actives have a fitted effect of over 40% in size. Also: potency is read from the fitted curve at half-maximal effect. An outline of the steps: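 DPX-2 cells (HepG2 co-transfected with a PXR response element and a CYP3A4-promoter luciferase construct) were seeded at 2,000 per well, rested 5 hr at 37C, then exposed to DMSO-dissolved compounds for 24 hr. Activation was read as luciferase luminescence.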
% is scaled to controls: 0 for no effect and ±100 for the full control effect.

Nuclear receptor subfamily 1 group I member 2 (Rattus norvegicus), sequence (Q9R1A7 whole entry, looked up): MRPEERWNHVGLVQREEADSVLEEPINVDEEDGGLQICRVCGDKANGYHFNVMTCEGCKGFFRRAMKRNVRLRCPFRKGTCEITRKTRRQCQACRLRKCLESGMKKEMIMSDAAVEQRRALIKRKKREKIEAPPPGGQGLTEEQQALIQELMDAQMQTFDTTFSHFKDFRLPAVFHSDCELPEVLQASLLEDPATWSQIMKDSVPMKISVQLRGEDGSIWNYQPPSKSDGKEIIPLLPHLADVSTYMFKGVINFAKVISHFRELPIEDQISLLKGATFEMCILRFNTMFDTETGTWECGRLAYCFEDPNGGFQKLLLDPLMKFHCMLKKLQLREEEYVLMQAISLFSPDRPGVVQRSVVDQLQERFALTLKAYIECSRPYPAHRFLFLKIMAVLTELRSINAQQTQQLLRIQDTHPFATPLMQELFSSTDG
Cytochrome P450 2C19 (Homo sapiens), sequence (P33261 whole entry, looked up): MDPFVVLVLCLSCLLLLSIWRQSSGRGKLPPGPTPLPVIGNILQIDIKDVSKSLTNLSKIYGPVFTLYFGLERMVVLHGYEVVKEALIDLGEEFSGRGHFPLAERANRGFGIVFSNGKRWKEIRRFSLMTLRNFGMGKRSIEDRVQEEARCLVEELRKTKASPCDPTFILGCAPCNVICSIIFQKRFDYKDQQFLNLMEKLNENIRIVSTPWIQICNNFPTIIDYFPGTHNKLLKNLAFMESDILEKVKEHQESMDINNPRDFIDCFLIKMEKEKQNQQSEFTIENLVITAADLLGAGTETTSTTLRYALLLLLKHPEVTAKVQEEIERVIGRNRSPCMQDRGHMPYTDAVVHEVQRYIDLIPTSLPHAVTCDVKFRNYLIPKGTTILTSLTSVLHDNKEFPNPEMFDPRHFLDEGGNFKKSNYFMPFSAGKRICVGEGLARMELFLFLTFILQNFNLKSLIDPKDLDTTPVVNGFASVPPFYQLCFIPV
Cytochrome P450 2D6 (Homo sapiens), sequence (P10635 whole entry, looked up): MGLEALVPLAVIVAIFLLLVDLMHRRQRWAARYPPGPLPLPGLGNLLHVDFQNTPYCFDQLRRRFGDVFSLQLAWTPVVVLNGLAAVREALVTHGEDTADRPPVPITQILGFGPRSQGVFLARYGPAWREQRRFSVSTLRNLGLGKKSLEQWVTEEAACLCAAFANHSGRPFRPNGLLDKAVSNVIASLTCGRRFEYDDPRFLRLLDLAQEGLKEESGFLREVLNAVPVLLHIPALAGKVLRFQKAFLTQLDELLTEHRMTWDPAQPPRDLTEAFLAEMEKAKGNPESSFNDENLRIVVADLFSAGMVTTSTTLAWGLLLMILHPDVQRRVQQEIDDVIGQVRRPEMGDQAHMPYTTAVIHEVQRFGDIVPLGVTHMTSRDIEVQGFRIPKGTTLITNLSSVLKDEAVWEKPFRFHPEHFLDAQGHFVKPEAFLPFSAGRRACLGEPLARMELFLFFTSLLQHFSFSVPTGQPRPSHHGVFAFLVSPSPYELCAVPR

As for `CCCCCCCCCCCCCCCCCl`, in experiment [1], the activity change, negative = cytotoxicity was -2.27% [at 19 µM] (inactive). Moreover, the caspase-3/7 activation in experiment [2] was -1.24% [at 19 µM] (inactive). The activation in experiment [3] was -2.47% [at 19 µM] (inactive). Further, the activity change, negative = inhibition in experiment [4] was 0.322% [at 23.6 µM] (inactive); in experiment [5] it was -0.542% [at 23.6 µM] (inactive); in experiment [6], 1.72% [at 23.6 µM] (inactive).

With `c1ccc2c(c1)CCCC2C1=NCCN1` (stereo not drawn), the Potency result in experiment [2] and in [7] was “inactive” each time.

For `CCCOC(=O)c1cc(O)c(O)c(O)c1`, the Potency in experiment [1] was 48.3 µM (active) and 30.6 µM (active); in experiment [3], 27.3 µM (active); in experiment [4], 31.6 µM (active) and 35.6 µM (active); in experiment [5], 79.3 µM (active) and 56.4 µM (active). The Potency entry in experiment [2] is “inactive”.

On to `CCC(CO)(CO)COCC(CC)(CO)CO`, for which the Potency result in experiment [1], in [2], in experiment [3], in experiment [4] and in [5] was “inactive” each time.

As for `C=C(C)C1CC=C(C)C(OC(C)=O)C1` (stereo not drawn), the Potency entry in [1], in experiment [2], in experiment [3], in experiment [5] and in experiment [6] was “inactive” throughout. Besides, in experiment [4], the Potency was 28.1 µM (active) and inactive.

Take `CN(C)c1ccc2nc3ccc(=[N+](C)C)cc-3sc2c1`: the Potency result in experiment [2], in experiment [3] and in experiment [9] was “inactive” in each case. The Potency was 10.4 µM (active) and 27.3 µM (active) and 23.7 µM (active) in [7]; 3.16 µM (active) in experiment [10]. Besides, the max activation in experiment [8] was -8.38% (inactive).

Consider `COc1ccc(CCN2CCC(Nc3nc4ccccc4n3Cc3ccc(F)cc3)CC2)cc1`, for which the Potency in experiment [2] was 11.1 µM (active); in experiment [7], 8.82 µM (active) and 29.8 µM (active).

For `NCCCCCC(=O)O`, the Potency entry in experiment [2], in experiment [7], in experiment [3], in [9], in experiment [10] and in experiment [4] was “inactive” in each case. The Potency entry in [5] and in experiment [6] was “inactive” each time. For the same compound, the max activation in experiment [8] was 1.85% (inactive).

`O=C(O)c1cccc(C(=O)O)c1`: the Potency entry in experiment [1], in experiment [2], in experiment [3], in experiment [4], in experiment [5] and in [6] was “inactive” each time.

On to `Cc1cccc2n[nH]nc12`, for which the Potency entry in experiment [1], in experiment [2], in experiment [4], in [5] and in [6] was “inactive” each time.

In the case of `C/C=C/c1ccc(OCC)c(O)c1`, the Potency result in experiment [1], in experiment [2], in [3] and in experiment [4] was “inactive” throughout. Also, the Potency in [5] is 20 µM (active) and 25.2 µM (active); in [6], 35.6 µM (active) and 28.3 µM (active).

With `CCCNC(C)C(=O)Nc1ccccc1C` (stereo not drawn), the Potency entry in experiment [2], in experiment [7], in experiment [3], in [9], in experiment [10] and in [5] was “inactive” each time. Also, the Potency result in experiment [6] is “inactive”. Besides, in [8], the max activation was -2.15% (inactive). The Potency in experiment [4] is 27.5 µM (active).

For `CC(N)=O`, the Potency entry in experiment [1], in experiment [2], in experiment [3], in experiment [4] and in experiment [5] was “inactive” each time.

Regarding `Nc1ccc(O)cc1`, the Potency is 56.6 µM (active) in experiment [1]; 37 µM (active) in [4]; 20.8 µM (active) and 34.7 µM (active) in experiment [5]; 26.2 µM (active) and 34.7 µM (active) in experiment [6]. Besides, the Potency result in experiment [2] and in experiment [3] was “inactive” each time.

For the compound `COC(=O)[C@H]1[C@H]2C[C@@H]3c4[nH]c5cc(OC)ccc5c4CCN3C[C@H]2C[C@@H](OC(=O)c2cc(OC)c(OC)c(OC)c2)[C@@H]1OC`, the Potency in experiment [1] is 30.6 µM (active) and 39.7 µM (active) and inactive; in [4], 28.2 µM (active) and 9.19 µM (active); in experiment [5] it was 41.1 µM (active) and inactive. In addition, in experiment [2], the Potency entry is “inactive”.

As to `Nc1cc(Cl)c(-c2cc(Cl)c(N)cc2Cl)cc1Cl`, the Potency in [1] was 30.6 µM (active) and 54.5 µM (active); in experiment [3], 24.3 µM (active) and 19.3 µM (active); in experiment [5], 10 µM (active) and 7.1 µM (active). The Potency result in experiment [2] was “inactive”.

Consider `CC(C)(C)c1ccc(O)c(C(C)(C)C)c1`, for which the Potency in experiment [1] was 60.9 µM (active) and 54.5 µM (active); in experiment [4], 19.9 µM (active); in [5] it was 9.99 µM (active) and 17.8 µM (active); in experiment [6], 12.6 µM (active) and 11.2 µM (active). For the same compound, the Potency result in [3] is “inactive”.

In the case of `O=C(O)Cn1cnnn1`, the Potency entry in [1], in experiment [2], in experiment [3], in [4], in [5] and in experiment [6] was “inactive” in each case.

For the compound `CC(=O)N[C@@H](CS)C(=O)O`, the Potency entry in [2], in [7], in experiment [3], in experiment [9], in experiment [10] and in experiment [4] was “inactive” in each case. Moreover, the Potency entry in experiment [6] was “inactive”. Further, the max activation in experiment [8] is -0.291% (inactive). The Potency in experiment [5] is 56.3 µM (active) and inactive.

Regarding `CC(C)(C)c1cc(C(C)(C)C)c(O)c(C(C)(C)C)c1`, the Potency result in [1], in experiment [2], in [4] and in experiment [5] was “inactive” each time. For the same compound, the Potency in [3] is 68.6 µM (active) and inactive; in [6] it was “inactive and 35.6 µM (active)”.

Take `CC(=O)CC(C)=O`: the Potency result in experiment [1], in [2], in [3], in [4], in experiment [5] and in experiment [6] was “inactive” in each case.

In the case of `CC(COc1ccccc1)N(CCCl)Cc1ccccc1` (stereo not drawn), the Potency entry in [1] and in experiment [2] was “inactive” throughout. The Potency is 570 nM (active) and 448 nM (active) and 692 nM (active) in [4]; 2.27 µM (active) and 2.24 µM (active) and 3.47 µM (active) in experiment [5]; 28.6 µM (active) and 22.4 µM (active) and 12.3 µM (active) in [6].
